Reference: PubChem BioAssay (EPA / NIEHS)
Inconclusive results are not listed. The source made the active and inactive calls. Rule for the calls, unless noted: active = hit-call score of the fitted dose curve at least 0.9, where 1 is the maximum; inactive = score below 0.9.

Legend:
[1] = read-out: Interleukin-8 (IL8), CXCL8 (gene 3576); test: BSK_3C_IL8: BioMAP Diversity Plus: 3C Assay for Interleukin-8 (IL8) Biomarker Activity (AID 2283020); conditions: primary human endothelial cells (HUVEC); actives raise or lower the signal
In short: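 ELISA read-out of IL-8 from human umbilical vein endothelium, measured 24 h after chemical dosing. Activity is expressed relative to DMSO negative control, with both increases and decreases fitted.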

[2] = read-out: Monokine induced gamma interferon (MIG), CXCL9 (gene 4283); test: BSK_3C_MIG: BioMAP Diversity Plus: 3C Assay for Monokine induced gamma interferon (MIG) Biomarker Activity (AID 2283021); conditions: primary human endothelial cells (HUVEC); actives raise or lower the signal
In short: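 Read-out is ELISA detection of MIG on human umbilical vein endothelial cells, taken 24 h after dosing. Gain or loss of signal was scored relative to DMSO controls using bidirectional curve fitting.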

[3] = BSK_3C_SRB: Viability Assessment in the BioMAP Diversity Plus: 3C Assay (AID 2283023); conditions: primary human endothelial cells (HUVEC);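 note: fitted both ways against DMSO so a hit may be signal rise or drop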
In short: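 Cytotoxicity readout in parallel HUVEC 3C cultures: after 24 h compound exposure, cells fixed with 10% TCA, stained with 0.1% SRB and read at 560 nm. Gain or loss relative to DMSO fitted.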

[4] = read-out: Matrix Metallopeptidase 1 (MMP1), MMP1 (gene 4312); test: BSK_BE3C_MMP1: BioMAP Diversity Plus: BE3C Assay for Matrix Metallopeptidase 1 (MMP1) Biomarker Activity (AID 2283024); conditions: primary human bronchial epithelial cells; actives raise or lower the signal
In short: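 Human bronchial epithelial cells (BE3C system) exposed to compound for 24 h; MMP1 then quantified by ELISA. Activity was fitted in both directions relative to DMSO.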

[5] = BSK_3C_Vis: BioMAP Diversity Plus: 3C Assay for Morphology Visualization (AID 2283025); conditions: primary human endothelial cells (HUVEC);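 note: fitted both ways so gain or loss versus DMSO counts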;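 for AC50: light microscopy image of cell morphology used as background control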
In short: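 Chemicals were added to primary human umbilical vein endothelium, cells were incubated 24 h, and morphology was then visualized by light microscopy. Gain or loss of signal was fitted bidirectionally relative to DMSO.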

[6] = BSK_4H_SRB: Viability Assessment in the BioMAP Diversity Plus: 4H Assay (AID 2283027); conditions: primary human endothelial cells (HUVEC);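 note: cells exposed to compound for 24 h before staining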;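 for AC50: curves fitted both ways versus DMSO so AC50 may be loss or gain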
In short: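 Absorbance at 560 nm of SRB-stained total protein served as the viability read-out in confluent primary human umbilical vein endothelium 24 h after chemical treatment. Curves were fitted bidirectionally against DMSO as negative control.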

[7] = BSK_BE3C_SRB: Viability Assessment in the BioMAP Diversity Plus: BE3C Assay (AID 2283028); conditions: primary human bronchial epithelial cells
In short: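 Cytotoxicity read-out: SRB (0.1%) staining of TCA-fixed (10%) human lung bronchial epithelial cells, absorbance 560 nm, 24 h post-dosing. Curves fitted both directions relative to DMSO.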

[8] = read-out: Thrombomodulin, THBD (gene 7056); test: BSK_3C_Thrombomodulin: BioMAP Diversity Plus: 3C Assay for Thrombomodulin Biomarker Activity (AID 2283029); conditions: primary human endothelial cells (HUVEC); actives raise or lower the signal
In short: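 Read-out is ELISA of thrombomodulin on human umbilical vein endothelium 24 h after chemical dosing. Gain or loss of signal is scored relative to DMSO. Overt cytotoxicity is checked in parallel cultures by sulforhodamine B staining.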

[9] = read-out: Urokinase-type plasminogen activator receptor (uPAR), PLAUR (gene 5329); test: BSK_4H_uPAR: BioMAP Diversity Plus: 4H Assay for Urokinase-type plasminogen activator receptor (uPAR) Biomarker Activity (AID 2283030); conditions: primary human endothelial cells (HUVEC); actives raise or lower the signal
In short: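 uPAR level read by ELISA on HUVEC cultures (BioMAP 4H) 24 h post-dosing, analyzed for gain or loss relative to DMSO. Parallel SRB staining assessed overt cytotoxicity.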

[10] = read-out: Vascular endothelial growth factor receptor 2 (Homo sapiens) (UniProt P35968); test: BSK_4H_VEGFRII: BioMAP Diversity Plus: 4H Assay for Vascular endothelial growth factor receptor 2 (VEGFR2) Biomarker Activity (AID 2283031); conditions: primary human endothelial cells (HUVEC); actives raise or lower the signal
In short: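 Measured by ELISA after 24 h of compound treatment: VEGFR2 on primary human umbilical vein endothelial cells, fitted in both directions relative to DMSO. Parallel cultures received SRB staining (560 nm) for overt cytotoxicity.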

[11] = read-out: Human Leukocyte Antigen - DR isotype (HLADR), HLA-DRA (gene 3122); test: BSK_BE3C_HLADR: BioMAP Diversity Plus: BE3C Assay for Human Leukocyte Antigen - DR isotype (HLADR) Biomarker Activity (AID 2283032); conditions: primary human bronchial epithelial cells; actives raise or lower the signal
In short: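 ELISA read-out of HLA-DR on human lung bronchial epithelial primary cells, measured 24 h post-dosing. Both increases and decreases were scored relative to DMSO vehicle.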

[12] = read-out: Vascular cell adhesion molecule 1 (VCAM1), VCAM1 (gene 7412); test: BSK_4H_VCAM1: BioMAP Diversity Plus: 4H Assay for Vascular cell adhesion molecule 1 (VCAM1) Biomarker Activity (AID 2283033); conditions: primary human endothelial cells (HUVEC); actives raise or lower the signal
In short: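 ELISA read-out of VCAM-1 on human umbilical vein endothelium 24 hours after chemical dosing; gain or loss of signal was fitted relative to DMSO, with sulforhodamine B staining of parallel cultures flagging overt cytotoxicity.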

[13] = read-out: Interferon-gamma inducible Protein 10 (IP10), CXCL10 (gene 3627); test: BSK_BE3C_IP10: BioMAP Diversity Plus: BE3C Assay for Interferon-gamma inducible Protein 10 (IP10) Biomarker Activity (AID 2283034); conditions: primary human bronchial epithelial cells; actives raise or lower the signal
In short: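 Chemical is dosed onto human lung bronchial epithelial primary cells, cultures are incubated 24 h, and IP-10 is then quantified by ELISA. Gain or loss of signal is fitted in both directions relative to DMSO.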

[14] = read-out: Monokine induced gamma interferon (MIG), CXCL9 (gene 4283); test: BSK_BE3C_MIG: BioMAP Diversity Plus: BE3C Assay for Monokine induced gamma interferon (MIG) Biomarker Activity (AID 2283035); conditions: primary human bronchial epithelial cells; actives raise or lower the signal;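 note: MIG protein measured by ELISA in BE3C cultures after 24 h of dosing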
In short: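 MIG level was determined by ELISA after 24 h chemical treatment of primary human bronchial epithelial cells. Values were fitted bidirectionally with DMSO as the negative control and activity baseline.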

[15] = read-out: Transforming growth factor beta 1 (TGFb1), TGFB1 (gene 7040); test: BSK_BE3C_TGFb1: BioMAP Diversity Plus: BE3C Assay for Transforming growth factor beta 1 (TGFb1) Biomarker Activity (AID 2283036;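 note: TGF-b1 protein level measured by ELISA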); conditions: primary human bronchial epithelial cells; actives raise or lower the signal
In short: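 Primary human lung bronchial epithelial cells; compound exposure 24 h; TGF-b1 by ELISA; bidirectional fit, DMSO baseline. Parallel SRB total-protein staining for cytotoxicity.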

[16] = read-out: Plasminogen activator inhibitor-1 (PAI1), SERPINE1 (gene 5054); test: BSK_BE3C_PAI1: BioMAP Diversity Plus: BE3C Assay for Plasminogen activator inhibitor-1 (PAI1) Biomarker Activity (AID 2283037); conditions: primary human bronchial epithelial cells; actives raise or lower the signal
In short: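 Primary human lung bronchial epithelial cells; chemical dosing; 24 h; PAI-1 measured by ELISA; bidirectional fit referenced to DMSO as negative control.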

[17] = read-out: urokinase plasminogen activator (uPA), PLAU (gene 5328); test: BSK_BE3C_uPA: BioMAP Diversity Plus: BE3C Assay for urokinase plasminogen activator (uPA) Biomarker Activity (AID 2283038); conditions: primary human bronchial epithelial cells; actives raise or lower the signal
In short: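 ELISA for uPA on human primary bronchial epithelial cultures 24 h post-treatment, gain or loss against DMSO. Parallel SRB staining (0.1% after 10% TCA fixation, 560 nm) assessed overt cytotoxicity.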

[18] = read-out: Urokinase-type plasminogen activator receptor (uPAR), PLAUR (gene 5329); test: BSK_BE3C_uPAR: BioMAP Diversity Plus: BE3C Assay for Urokinase-type plasminogen activator receptor (uPAR) Biomarker Activity (AID 2283039); conditions: primary human bronchial epithelial cells; actives raise or lower the signal;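 note: uPAR protein level measured by ELISA on the cells; cells exposed to compound for one day before measurement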
In short: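 Human bronchial epithelial primary cells; chemical exposure 24 h; uPAR by ELISA; bidirectional fit vs DMSO control.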

[19] = read-out: Pselectin, SELP (gene 6403); test: BSK_4H_Pselectin: BioMAP Diversity Plus: 4H Assay for Pselectin Biomarker Activity (AID 2283026); conditions: primary human endothelial cells (HUVEC); actives raise or lower the signal
In short: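 ELISA read-out of P-selectin on human umbilical vein endothelium after 24 h of dosing. Values derive from bidirectional fitting relative to DMSO. Parallel SRB protein staining flagged overt cytotoxicity.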

[20] = molecular target: human Vitamin D Receptor (VDR), VDR (gene 7421) (UniProt P11473); test: ATG_VDR_TRANS: Attagene TRANS-FACTORIAL HepG2 Assay for human Vitamin D Receptor (VDR) (AID 2283022; active = hit-call score of the fitted dose curve at least 0.9, where 1 is the maximum)
In short: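 Transactivation by an exogenous VDR-Gal4 chimera in transiently transfected HepG2 cells was measured as reporter transcript level 24 hours after chemical treatment. RT-PCR products were analysed by capillary electrophoresis and fitted in the positive direction relative to DMSO.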

Measured: AC50

Chain of human Vitamin D Receptor (VDR), VDR (gene 7421) (P11473 whole entry, looked up, the tested form may be a part): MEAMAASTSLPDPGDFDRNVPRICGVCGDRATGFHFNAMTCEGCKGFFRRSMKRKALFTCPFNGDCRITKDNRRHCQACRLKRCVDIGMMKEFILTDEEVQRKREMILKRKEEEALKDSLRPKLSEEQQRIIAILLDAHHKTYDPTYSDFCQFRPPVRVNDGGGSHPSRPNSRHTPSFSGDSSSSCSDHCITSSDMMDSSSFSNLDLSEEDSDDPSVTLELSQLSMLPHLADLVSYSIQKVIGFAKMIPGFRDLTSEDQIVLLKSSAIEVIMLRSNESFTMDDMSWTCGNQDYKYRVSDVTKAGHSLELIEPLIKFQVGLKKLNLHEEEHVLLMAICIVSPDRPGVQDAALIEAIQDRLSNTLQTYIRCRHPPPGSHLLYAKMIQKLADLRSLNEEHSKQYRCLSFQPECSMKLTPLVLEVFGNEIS

C=CCc1ccc(O)c(OC)c1
inactive: [1] | [2] | [3] | [4] | [5] | [6] | [7] | [8] | [9] | [10] | [11] | [12] | [13] | [14] | [15] | [16] | [17] | [18]

Cc1ccc2ncccc2c1
inactive: [1] | [2] | [3] | [4] | [5] | [6] | [7] | [8] | [9] | [11] | [12] | [13] | [14] | [15] | [16] | [17] | [18]

CC(=O)Oc1ccccc1C(=O)O
inactive: [1] | [2] | [3] | [4] | [5] | [6] | [7] | [8] | [11] | [12] | [13] | [14] | [15] | [16] | [17] | [18]
active: [9] 0.412 µM

CC=Cc1ccc(O)c(OC)c1
active: [12] 7.6 µM
inactive: [1] | [2] | [3] | [4] | [5] | [6] | [7] | [8] | [9] | [11] | [13] | [14] | [15] | [16] | [17] | [18]

Oc1ccc2ccccc2c1N=Nc1ccccc1
active: [12] 0.386 µM | [17] 2.47 µM
inactive: [1] | [2] | [3] | [5] | [6] | [7] | [8] | [9] | [11] | [13] | [14] | [15] | [16] | [18]

O=C(OCCCCCOC(=O)c1ccccc1)c1ccccc1
inactive: [1] | [2] | [3] | [5] | [19] | [6] | [7] | [8] | [9] | [11] | [12] | [13] | [14] | [15] | [16] | [17] | [18]

NCC1(Cc2noc(=O)[nH]2)CCCCC1
inactive: [1] | [2] | [3] | [4] | [5] | [6] | [7] | [8] | [9] | [11] | [12] | [13] | [14] | [15] | [16] | [17] | [18]

Nc1ccc(S(=O)(=O)c2ccc(N)cc2)cc1
inactive: [1] | [2] | [3] | [4] | [5] | [6] | [7] | [8] | [9] | [11] | [12] | [13] | [14] | [15] | [16] | [17] | [18]

COc1cccc2c1C(=O)c1c(O)c3c(c(O)c1C2=O)C[C@@](O)(C(=O)CO)C[C@@H]3O[C@H]1C[C@H](N)[C@H](O)[C@H](C)O1
inactive: [20]

CCCCc1ccc2c(n1)[C@@H](c1ccc(OC)cc1C[C@H](C)C(=O)O)[C@H](C(=O)O)[C@H]2c1ccc2c(c1)OCO2
inactive: [1] | [2] | [3] | [5] | [6] | [7] | [8] | [9] | [10] | [11] | [12] | [13] | [14] | [15] | [16] | [17] | [18]

O=c1c(O)c(-c2ccc(O)c(O)c2)oc2cc(O)cc(O)c12
inactive: [2] | [4] | [7] | [8] | [13] | [14] | [15] | [16] | [17] | [18]
active: [1] 14.5 µM | [3] 15.3 µM | [5] 37.5 µM | [6] 30.1 µM | [9] 33.6 µM | [11] 20 µM | [12] 26.9 µM

CCOC(=O)C(C)(C)Oc1ccc(Cl)cc1
inactive: [1] | [2] | [3] | [5] | [6] | [7] | [8] | [9] | [10] | [11] | [12] | [13] | [14] | [15] | [16] | [17] | [18]

CC(=O)OC/C=C(\C)CCC=C(C)C
inactive: [1] | [2] | [3] | [5] | [6] | [7] | [8] | [9] | [11] | [12] | [13] | [14] | [15] | [16] | [17] | [18]

COc1cc(C=O)ccc1O
inactive: [1] | [2] | [3] | [4] | [5] | [6] | [7] | [8] | [9] | [10] | [11] | [12] | [13] | [14] | [15] | [16] | [17] | [18]

CCCCCCCCCCCCCCCCCC(=O)O
active: [3] 20 µM | [5] 39 µM
inactive: [1] | [2] | [4] | [19] | [6] | [7] | [8] | [10] | [11] | [12] | [13] | [14] | [15] | [16] | [17] | [18]

Clc1cc(Cl)c(Cl)cc1Cl
inactive: [1] | [2] | [3] | [5] | [19] | [6] | [7] | [8] | [9] | [10] | [11] | [12] | [13] | [14] | [15] | [16] | [17] | [18]
